Each structure is given as a SMILES string. Calls of active or inactive are those of the source. Rule for the calls: active = hit-call score of the fitted dose curve at least 0.9, where 1 is the maximum; inactive = score below 0.9.

Assay [1] can be described thus: ATG_E_Box_CIS: Attagene CIS-FACTORIAL HepG2 Assay for human Enhancer Box (E-box) (AID 2282936). The following applies: HepG2 E-box cis-reporter transcription, actives raise or lower the signal. The procedure, abridged: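 Multiplexed CIS reporter system in transiently transfected HepG2 cells measures native transcription factor activity. Reporter RNA after 24 h exposure is profiled by RT-PCR-capillary electrophoresis.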

Assay [2] can be described thus: ATG_M_61_CIS: Attagene CIS-FACTORIAL HepG2 Assay for M61 Transcription Factor (Internal Marker) (AID 2282937). The following applies: HepG2 Attagene CIS-FACTORIAL M61 internal marker reporter; actives raise or lower the signal. The procedure, abridged:
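Human liver HepG2, transient MRTU transfection (cis promoter elements), 24 h compound. Total RNA → oligo(dT) RT → PCR → FAM label → HpaI → CE. Internal background marker; bidirectional fitting, DMSO = baseline.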

Assay [3] can be described thus: ATG_EGR_CIS: Attagene CIS-FACTORIAL HepG2 Assay for human Early Growth Response 1 (EGR1) (AID 2282938). The following applies: HepG2 Attagene CIS-FACTORIAL EGR reporter mRNA; actives raise or lower the signal. The procedure, abridged:
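Transient transfection of human HepG2 with multiple cis-regulated reporter units, chemical exposure 24 h, total RNA isolated. Reverse transcription, PCR, fluorescent labelling and capillary electrophoresis quantify reporter transcripts; activity fitted bidirectionally against DMSO.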

Assay [4] is described as follows: ATG_M_19_CIS: Attagene CIS-FACTORIAL HepG2 Assay for M19 Transcription Factor (Internal Marker) (AID 2282939). The note with it: HepG2 Attagene CIS-FACTORIAL M19 internal marker reporter; actives raise or lower the signal. The method, boiled down: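 Following a 24 h exposure, RNA from transfected HepG2 cells was reverse-transcribed, PCR-amplified with reporter-specific primers, end-labelled with 6-FAM and HpaI-digested before capillary separation. Values represent gain or loss versus DMSO.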

Assay [5] is described as follows: ATG_ERE_CIS: Attagene CIS-FACTORIAL HepG2 Assay for Estrogen Response Element (ERE) (AID 2282940). The note with it: HepG2 ERE cis-reporter, Attagene RNA transcript; actives raise or lower the signal. The procedure, abridged: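 HepG2, transient cis-reporter units, 24 h exposure. RNA isolated, oligo(dT) RT, reporter-specific PCR, FAM extension, HpaI cut, CE detection. Gain/loss-of-signal vs DMSO.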

Assay [6] can be described thus: ATG_Ets_CIS: Attagene CIS-FACTORIAL HepG2 Assay for human Erythroblast Transformation Specific (ETS) (AID 2282941). The note with it: HepG2 ETS cis-reporter transcription, actives raise or lower the signal. The method, boiled down:
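After transient cis-reporter transfection, HepG2 cells receive test chemical for 24 h. Reporter mRNA levels, measured by RT-PCR and capillary electrophoresis fluorescence, are analysed bidirectionally relative to the DMSO baseline.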

For assay [7], the target named is Hepatocyte nuclear factor 3-beta (Homo sapiens) (UniProt Q9Y261). The assay is described as follows: ATG_FoxA2_CIS: Attagene CIS-FACTORIAL HepG2 Assay for human Forkhead box A2 (FOXA2) (AID 2282942). The note with it: HepG2 cis-reporter transcription factor activity, 24 h; actives raise or lower the signal. The procedure, abridged:
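Transient MRTU transfection of HepG2 liver cells; 24 h treatment; total RNA → oligo(dT) RT → PCR → FAM primer extension → HpaI cut → CE. Bidirectional fit vs DMSO.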

Assay [8] can be described thus: ATG_FoxO_CIS: Attagene CIS-FACTORIAL HepG2 Assay for human Forkhead box O (FoxO) (AID 2282943). The following applies: HepG2 Attagene cis-reporter, FoxO element, mRNA; actives raise or lower the signal. The method, boiled down: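 Values reflect reporter mRNA induction or loss in HepG2 cells 24 h post-dosing, fitted bidirectionally with DMSO as negative control and baseline. Detection used RT-PCR and fluorescence capillary electrophoresis.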

Assay [9] is described as follows: ATG_GATA_CIS: Attagene CIS-FACTORIAL HepG2 Assay for human GATA Binding Protein (AID 2282944). The note with it: HepG2 GATA cis-element reporter, Attagene multiplex mRNA; actives raise or lower the signal. The procedure, abridged: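 DMSO serves as negative control and baseline for bidirectional fitting of reporter mRNA changes. HepG2 cells bearing transiently transfected cis-promoter reporters were exposed 24 h; transcripts detected via RT-PCR and capillary electrophoresis.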

The target in assay [10] is Bile acid receptor (Homo sapiens) (UniProt Q96RI1). Description: ATG_IR1_CIS: Attagene CIS-FACTORIAL HepG2 Assay for human Nuclear Receptor Subfamily 1 Group H Member 4 (NR1H4), IR1 submotif (AID 2282946). The following applies: IR1 reporter transcription, actives raise or lower the signal. The procedure, abridged:
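Transient MRTU transfection, HepG2; 24 h dosing; RNA → RT-PCR → 6-FAM primer extension → HpaI digest → capillary electrophoresis fluorescence. Gain/loss of signal fitted relative to DMSO.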

A short description of assay [11]: ATG_GRE_CIS: Attagene CIS-FACTORIAL HepG2 Assay for human Glucocorticoid Response Elements (GRE) (AID 2282947). The note with it: HepG2 GRE cis-reporter, Attagene multiplex mRNA; actives raise or lower the signal. The method, boiled down: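 Following 24 h chemical exposure of transiently transfected HepG2 cells, total RNA was reverse-transcribed and reporter cDNA amplified, fluorescently labelled and sized by capillary electrophoresis. Signal gain or loss was fitted relative to DMSO vehicle.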

The nature of assay [12]: ATG_ISRE_CIS: Attagene CIS-FACTORIAL HepG2 Assay for human Interferon Regulatory Factor 1 (IRF1) binding to an Interferon-Stimulated Response Element (ISRE) (AID 2282948). The following applies: HepG2 ISRE cis-reporter (Attagene), mRNA transcription readout; actives raise or lower the signal. The method, boiled down: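 Quantitation relies on labelled RT-PCR fragments separated by capillary electrophoresis. Human HepG2 cells bearing cis-promoter reporter constructs were treated 24 h; DMSO served as baseline for bidirectional fitting.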

Assay [13] is described as follows: ATG_M_32_CIS: Attagene CIS-FACTORIAL HepG2 Assay for M32 Transcription Factor (Internal Marker) (AID 2282949).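 Note: background control marker of the multiplexed CIS panel rather than a real target.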 The note with it: HepG2 Attagene cis-factorial M32 reporter, mRNA; actives raise or lower the signal. The procedure, abridged:
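Fluorescent capillary electrophoresis peaks of HpaI-digested, FAM-labelled RT-PCR reporter products give the signal. Source: transiently transfected human liver HepG2 cells, 24 h after chemical dosing; bidirectional fitting against DMSO.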

A short description of assay [14]: ATG_M_06_CIS: Attagene CIS-FACTORIAL HepG2 Assay for M06 Transcription Factor (Internal Marker) (AID 2282950). The note with it: HepG2 Attagene CIS-FACTORIAL M06 internal marker reporter; actives raise or lower the signal. The procedure, abridged: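 Fluorescence-labelled RT-PCR products from cis-promoter reporter units, cut with HpaI and resolved by capillary electrophoresis, give the signal. Cells are human HepG2, dosed for 24 h. Serves as background control, fitted relative to DMSO.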

Assay [15] has as its target Hypoxia-inducible factor 1-alpha (Homo sapiens) (UniProt Q16665). Description: ATG_HIF1a_CIS: Attagene CIS-FACTORIAL HepG2 Assay for human Hypoxia Inducible Factor 1 (HIF1A) (AID 2282951). The following applies: HepG2 Attagene cis-factorial HIF1a reporter transcription; actives raise or lower the signal. The procedure, abridged:
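Transient MRTU transfection of human HepG2 liver cells, 24 h compound treatment, then total RNA isolation, oligo(dT) reverse transcription, PCR amplification, fluorescent labelling and capillary electrophoresis of reporter fragments. Gain or loss relative to DMSO.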

The target of assay [16] is Hepatocyte nuclear factor 6 (Homo sapiens) (UniProt Q9UBC0). The assay is described as follows: ATG_HNF6_CIS: Attagene CIS-FACTORIAL HepG2 Assay for human Hepatocyte Nuclear Factor 6 (HNF6) (AID 2282952). The note with it: HepG2 Attagene cis-factorial HNF6 reporter transcription; actives raise or lower the signal. The procedure, abridged:
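HepG2, transient MRTU transfection (cis promoters); 24 h chemical exposure; total RNA → oligo(dT) RT → PCR → 6-FAM labelling → HpaI cut → CE; bidirectional fit vs DMSO.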

In assay [17] the target is Heat shock factor protein 1 (Homo sapiens) (UniProt Q00613). Description: ATG_HSE_CIS: Attagene CIS-FACTORIAL HepG2 Assay for human Heat Shock Transcription Factor 1 (HSE) (AID 2282953). The following applies: HepG2 HSE cis-reporter, Attagene RNA transcription; actives raise or lower the signal. The method, boiled down: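 After a 24 h incubation with test chemical, transfected HepG2 cells were harvested for RNA; reporter transcripts were measured by RT-PCR and capillary electrophoresis. Values reflect gain or loss of signal relative to DMSO.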
Sequence of Heat shock factor protein 1 (Homo sapiens) (Q00613 whole entry, looked up): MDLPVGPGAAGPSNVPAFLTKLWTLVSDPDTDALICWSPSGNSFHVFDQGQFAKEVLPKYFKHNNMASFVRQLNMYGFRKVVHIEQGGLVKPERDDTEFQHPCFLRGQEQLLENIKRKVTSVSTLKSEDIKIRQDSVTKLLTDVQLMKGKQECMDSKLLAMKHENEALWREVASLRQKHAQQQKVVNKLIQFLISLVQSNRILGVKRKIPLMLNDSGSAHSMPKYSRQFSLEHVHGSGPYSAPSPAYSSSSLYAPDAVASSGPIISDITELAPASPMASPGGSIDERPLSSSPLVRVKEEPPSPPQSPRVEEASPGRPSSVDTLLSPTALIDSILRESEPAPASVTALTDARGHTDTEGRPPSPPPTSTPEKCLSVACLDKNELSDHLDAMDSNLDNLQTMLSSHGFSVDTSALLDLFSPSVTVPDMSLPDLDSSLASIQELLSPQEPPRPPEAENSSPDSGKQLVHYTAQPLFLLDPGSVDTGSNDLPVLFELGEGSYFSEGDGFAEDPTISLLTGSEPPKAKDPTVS

A short description of assay [18]: ATG_MRE_CIS: Attagene CIS-FACTORIAL HepG2 Assay for human Metal Responsive Element (MRE) (AID 2282954). The following applies: HepG2 MRE cis-reporter transcription, Attagene multiplex; actives raise or lower the signal. The method, boiled down: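 Step one: transfect HepG2 with cis-regulated reporter units. Step two: dose 24 h. Step three: isolate RNA, RT-PCR, 6-FAM label, HpaI digest, capillary electrophoresis. Fit bidirectionally to DMSO.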

Assay [19] is described as follows: ATG_PBREM_CIS: Attagene CIS-FACTORIAL HepG2 Assay for human Phenobarbital-responsive Enhancer Module (PBREM) (AID 2282955). The following applies: HepG2 PBREM cis-reporter, Attagene multiplexed transcription; actives raise or lower the signal. The method, boiled down: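 Endogenous transcription factors in human liver HepG2 cells drive a PBREM cis-element reporter, whose transcript level after 24 h treatment is quantified by RT-PCR with capillary electrophoresis; activity fitted in both directions against DMSO.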

The nature of assay [20]: ATG_GLI_CIS: Attagene CIS-FACTORIAL HepG2 Assay for human Zinc Finger Protein GLI1 (AID 2282945). The note with it: HepG2, Attagene cis-factorial reporter mRNA, GLI element; actives raise or lower the signal. The method, boiled down: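 HepG2 cells transiently transfected with cis-promoter multiplexed reporter units report endogenous transcription factor activity. After 24 h chemical exposure, reporter mRNA was quantified by RT-PCR, 6-FAM labelling, HpaI digestion and capillary electrophoresis, with bidirectional fitting against DMSO.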

Sequence of Hepatocyte nuclear factor 6 (Homo sapiens) (Q9UBC0 whole entry, looked up): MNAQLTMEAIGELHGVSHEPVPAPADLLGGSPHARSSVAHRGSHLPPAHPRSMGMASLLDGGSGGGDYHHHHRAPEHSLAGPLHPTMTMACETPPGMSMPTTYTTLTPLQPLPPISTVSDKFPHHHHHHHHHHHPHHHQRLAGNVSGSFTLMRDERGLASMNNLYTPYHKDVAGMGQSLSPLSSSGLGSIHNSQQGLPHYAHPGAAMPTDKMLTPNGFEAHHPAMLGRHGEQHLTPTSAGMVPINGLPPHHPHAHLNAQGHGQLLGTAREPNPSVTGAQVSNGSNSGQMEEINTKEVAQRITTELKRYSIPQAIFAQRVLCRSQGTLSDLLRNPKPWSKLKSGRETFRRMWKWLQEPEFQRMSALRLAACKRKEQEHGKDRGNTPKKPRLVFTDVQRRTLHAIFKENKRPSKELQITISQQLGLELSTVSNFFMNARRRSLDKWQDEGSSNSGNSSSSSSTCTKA
Sequence of Hypoxia-inducible factor 1-alpha (Homo sapiens) (Q16665 whole entry, looked up, the tested form may be a part): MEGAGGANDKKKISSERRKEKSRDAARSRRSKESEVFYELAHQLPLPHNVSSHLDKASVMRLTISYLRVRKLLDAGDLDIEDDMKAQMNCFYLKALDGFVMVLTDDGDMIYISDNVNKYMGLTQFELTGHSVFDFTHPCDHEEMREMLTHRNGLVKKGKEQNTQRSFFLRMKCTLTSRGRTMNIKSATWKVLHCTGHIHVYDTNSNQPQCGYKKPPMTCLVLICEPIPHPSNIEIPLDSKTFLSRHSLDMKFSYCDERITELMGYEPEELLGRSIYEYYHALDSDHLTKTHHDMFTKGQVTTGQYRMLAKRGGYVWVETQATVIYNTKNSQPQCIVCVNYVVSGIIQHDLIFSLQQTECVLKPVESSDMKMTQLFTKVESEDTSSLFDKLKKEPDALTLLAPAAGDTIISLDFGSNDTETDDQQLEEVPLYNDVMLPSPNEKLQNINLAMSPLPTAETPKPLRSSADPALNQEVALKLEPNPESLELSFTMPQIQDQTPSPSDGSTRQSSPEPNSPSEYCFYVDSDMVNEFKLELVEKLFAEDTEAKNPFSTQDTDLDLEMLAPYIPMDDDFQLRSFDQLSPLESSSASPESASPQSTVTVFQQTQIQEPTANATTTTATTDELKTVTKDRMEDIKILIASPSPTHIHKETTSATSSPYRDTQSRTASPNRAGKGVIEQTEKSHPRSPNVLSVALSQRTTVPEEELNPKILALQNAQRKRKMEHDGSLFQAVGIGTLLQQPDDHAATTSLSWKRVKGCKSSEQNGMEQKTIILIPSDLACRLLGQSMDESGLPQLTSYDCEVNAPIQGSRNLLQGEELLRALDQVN
Sequence of Hepatocyte nuclear factor 3-beta (Homo sapiens) (Q9Y261 whole entry, looked up): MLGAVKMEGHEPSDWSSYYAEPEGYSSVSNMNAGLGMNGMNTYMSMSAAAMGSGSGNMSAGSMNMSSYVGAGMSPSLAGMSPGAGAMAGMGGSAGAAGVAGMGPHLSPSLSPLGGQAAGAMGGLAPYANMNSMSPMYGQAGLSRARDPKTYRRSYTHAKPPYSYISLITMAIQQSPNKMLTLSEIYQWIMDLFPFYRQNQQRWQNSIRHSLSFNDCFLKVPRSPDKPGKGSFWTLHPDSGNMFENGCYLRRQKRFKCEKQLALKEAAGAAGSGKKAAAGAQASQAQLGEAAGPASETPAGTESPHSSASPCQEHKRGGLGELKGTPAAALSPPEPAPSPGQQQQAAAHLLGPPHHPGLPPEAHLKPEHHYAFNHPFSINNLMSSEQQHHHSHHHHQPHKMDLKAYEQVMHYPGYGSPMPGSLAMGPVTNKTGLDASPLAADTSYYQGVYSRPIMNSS
Sequence of Bile acid receptor (Homo sapiens) (Q96RI1 whole entry, looked up): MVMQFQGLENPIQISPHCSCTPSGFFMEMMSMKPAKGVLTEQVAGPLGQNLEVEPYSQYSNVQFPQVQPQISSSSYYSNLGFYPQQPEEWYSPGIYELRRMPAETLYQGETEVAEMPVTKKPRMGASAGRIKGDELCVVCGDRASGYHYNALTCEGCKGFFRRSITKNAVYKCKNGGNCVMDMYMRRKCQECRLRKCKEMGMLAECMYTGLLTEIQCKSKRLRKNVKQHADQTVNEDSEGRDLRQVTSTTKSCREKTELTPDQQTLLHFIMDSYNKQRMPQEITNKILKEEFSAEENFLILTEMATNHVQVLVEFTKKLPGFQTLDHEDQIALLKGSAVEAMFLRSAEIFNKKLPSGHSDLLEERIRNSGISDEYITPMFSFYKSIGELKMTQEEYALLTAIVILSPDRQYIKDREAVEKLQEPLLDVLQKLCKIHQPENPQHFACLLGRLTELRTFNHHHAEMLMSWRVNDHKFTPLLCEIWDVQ

As for `O=C(O)c1cc(Cl)cc([N+](=O)[O-])c1Cl`, the outcome in assay [1], in assay [2], in assay [3], in [4], in assay [5] and in [6] was inactive. Further, the result in [7], in [8], in [9], in [10], in assay [11] and in assay [12] was inactive. The compound was classed as inactive in assay [13], in assay [14], in assay [15], in assay [16], in assay [17] and in assay [18]. Moreover, the outcome in assay [19] was inactive.

Consider `CC(=O)OCc1ccco1`, for which the result in [1], in assay [2], in assay [3], in assay [4], in [5] and in assay [6] was inactive. The compound was called inactive in [7], in assay [8], in assay [9], in assay [20], in assay [12] and in assay [13]. In addition, the compound was called inactive in assay [14], in [15], in [16], in assay [17], in [18] and in [19].

In the case of `CCN(Cc1cccc(S(=O)(=O)O)c1)c1ccc(C(=C2C=CC(=[N+](CC)Cc3cccc(S(=O)(=O)[O-])c3)C=C2)c2ccccc2)cc1`, the outcome in assay [1], in assay [2], in assay [3], in assay [4], in [5] and in assay [6] was inactive. The compound was called inactive in assay [7], in assay [8], in assay [9], in [20], in [12] and in [13]. In addition, the result in [14], in assay [15], in [16], in [18] and in [19] was inactive.

Turning to `CCCCCCOc1cc(C)c(O)c(C)c1C`, the result in assay [1], in assay [2], in [3], in [4], in assay [5] and in assay [6] was inactive. Also, the result in assay [7], in [8], in assay [9], in [20], in assay [11] and in assay [12] was inactive. Further, the call in [13], in assay [15], in assay [16] and in [17] was inactive. In addition, the AC50 was 18.2 µM (active) in assay [18] and 11.1 µM (active) in assay [19].

Values taken from PubChem BioAssay (EPA / NIEHS).
